Consider seven sequences from paper PMC7862700, “An all-to-all approach to the identification of sequence-specific readers for epigenetic DNA modifications on cytosine”.

Holding throughout (assay): DAPPL (digital affinity profiling via proximity ligation, sequencing); 10 mM Tris-HCl pH 7.5, 50 mM NaCl, 1 mM DTT, 4% glycerol, room temperature, 30 min; GST-TFs on glutathione beads, 16-mer random dsDNA library, 0.1% formaldehyde crosslink after washing; high values mean tight binding
One test has as its target T1, FEV (Homo sapiens, UniProt Q99581 1-238).
T1 sequence: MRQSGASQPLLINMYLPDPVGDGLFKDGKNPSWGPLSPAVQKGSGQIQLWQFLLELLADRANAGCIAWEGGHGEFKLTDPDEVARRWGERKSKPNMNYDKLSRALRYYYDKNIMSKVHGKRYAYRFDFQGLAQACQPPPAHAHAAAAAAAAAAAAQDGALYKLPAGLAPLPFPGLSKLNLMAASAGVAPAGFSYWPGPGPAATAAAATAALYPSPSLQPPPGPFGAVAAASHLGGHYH
The settings on record: protein: recombinant; tags: N-terminal GST; dsDNA, one strand shown. In a few lines:
(§1)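 Beads coated with glutathione captured GST-fused human transcription factors that had been expressed in yeast, and the factors were then given DNA barcodes and pooled with a tag-only sample. The pools were incubated with 200 nmole of a random double-stranded 16-mer DNA library in Tris/NaCl/DTT/glycerol buffer for 30 min at room temperature, washed, crosslinked with 0.1% formaldehyde and proximity-ligated with BsaI/T4 ligase at 37 °C for 1 h. PCR amplification and Illumina NextSeq500 sequencing came last. Binding signal is each hexamer's read frequency for a factor divided by its frequency for the tag-only sample.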

In the next test the target is ETV5 (Homo sapiens, UniProt P41161 1-510). Conditions: protein: recombinant; tags: N-terminal GST; dsDNA, one strand shown. In a few lines: as §1
For a further test, the target named is HSF1 (Homo sapiens, UniProt Q00613 1-529). Conditions: protein: recombinant; tags: N-terminal GST; chain copies: 3; dsDNA, one strand shown. In a few lines:
as §1

For a further test, the target named is T2, SPIC (Homo sapiens, UniProt Q8N5J4 1-248).
T2 sequence: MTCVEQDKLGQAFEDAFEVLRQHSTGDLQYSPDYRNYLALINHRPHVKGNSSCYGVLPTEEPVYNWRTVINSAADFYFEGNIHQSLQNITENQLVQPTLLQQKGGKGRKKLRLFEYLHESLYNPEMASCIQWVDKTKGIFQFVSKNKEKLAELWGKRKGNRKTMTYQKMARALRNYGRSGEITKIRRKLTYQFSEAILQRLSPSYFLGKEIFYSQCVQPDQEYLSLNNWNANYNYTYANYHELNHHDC
The settings on record: protein: recombinant; tags: N-terminal GST; dsDNA, one strand shown. In a few lines:
as §1

A further test has as its target ELF4 (Homo sapiens, UniProt Q99607 1-663). The settings on record: protein: recombinant; tags: N-terminal GST; dsDNA, one strand shown. In a few lines:
as §1

Another test deals with T3, ELK4 (Homo sapiens, UniProt P28324-2 1-405).
T3 sequence: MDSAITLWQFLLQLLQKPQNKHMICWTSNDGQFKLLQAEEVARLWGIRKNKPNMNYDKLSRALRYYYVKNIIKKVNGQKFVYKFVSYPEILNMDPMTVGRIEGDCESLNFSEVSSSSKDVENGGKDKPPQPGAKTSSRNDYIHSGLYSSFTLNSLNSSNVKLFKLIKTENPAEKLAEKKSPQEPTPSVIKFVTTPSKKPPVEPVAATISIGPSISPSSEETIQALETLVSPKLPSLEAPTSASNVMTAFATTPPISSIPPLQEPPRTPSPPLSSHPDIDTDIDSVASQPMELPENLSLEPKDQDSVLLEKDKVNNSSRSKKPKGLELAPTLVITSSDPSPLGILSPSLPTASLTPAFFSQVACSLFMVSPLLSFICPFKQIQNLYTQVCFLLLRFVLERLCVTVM
Conditions: protein: recombinant; tags: N-terminal GST; dsDNA, one strand shown. In a few lines:
as §1

The next test has as its target T4, ETV2 (Homo sapiens, UniProt O00321 1-342).
T4 sequence: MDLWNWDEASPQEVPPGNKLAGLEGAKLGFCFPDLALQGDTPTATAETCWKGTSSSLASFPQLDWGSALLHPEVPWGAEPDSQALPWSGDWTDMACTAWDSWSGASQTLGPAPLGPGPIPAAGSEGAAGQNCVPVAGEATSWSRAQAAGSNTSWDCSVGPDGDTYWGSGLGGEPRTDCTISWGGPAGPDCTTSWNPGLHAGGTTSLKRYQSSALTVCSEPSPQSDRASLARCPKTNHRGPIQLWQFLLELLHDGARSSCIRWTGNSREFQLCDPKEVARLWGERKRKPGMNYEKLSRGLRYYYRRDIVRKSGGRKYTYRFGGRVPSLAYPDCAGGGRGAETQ
Conditions: protein: recombinant; tags: N-terminal GST; dsDNA, one strand shown. In a few lines: as §1

A further test concerns the target T5, ELF3 (Homo sapiens, UniProt P78545 1-371).
T5 sequence: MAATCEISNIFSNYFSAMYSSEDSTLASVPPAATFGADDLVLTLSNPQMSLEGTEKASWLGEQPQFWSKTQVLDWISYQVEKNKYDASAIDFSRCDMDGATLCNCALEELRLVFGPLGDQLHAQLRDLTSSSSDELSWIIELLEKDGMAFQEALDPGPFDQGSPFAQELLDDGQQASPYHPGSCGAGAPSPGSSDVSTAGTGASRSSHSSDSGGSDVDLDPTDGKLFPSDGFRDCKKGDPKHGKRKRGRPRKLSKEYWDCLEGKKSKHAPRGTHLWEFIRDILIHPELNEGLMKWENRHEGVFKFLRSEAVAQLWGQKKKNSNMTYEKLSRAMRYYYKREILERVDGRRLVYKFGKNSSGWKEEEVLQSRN
The settings on record: protein: recombinant; tags: N-terminal GST; dsDNA, one strand shown. In a few lines: as §1

Another test addresses CRX (Homo sapiens, UniProt O43186 1-299). Conditions: protein: recombinant; tags: N-terminal GST; dsDNA, one strand shown. In a few lines: as §1
The target in the next test is ETV1 (Homo sapiens, UniProt P50549 1-477). The settings on record: protein: recombinant; tags: N-terminal GST; dsDNA, one strand shown. In a few lines: as §1
ETV1, sequence (P50549 whole entry): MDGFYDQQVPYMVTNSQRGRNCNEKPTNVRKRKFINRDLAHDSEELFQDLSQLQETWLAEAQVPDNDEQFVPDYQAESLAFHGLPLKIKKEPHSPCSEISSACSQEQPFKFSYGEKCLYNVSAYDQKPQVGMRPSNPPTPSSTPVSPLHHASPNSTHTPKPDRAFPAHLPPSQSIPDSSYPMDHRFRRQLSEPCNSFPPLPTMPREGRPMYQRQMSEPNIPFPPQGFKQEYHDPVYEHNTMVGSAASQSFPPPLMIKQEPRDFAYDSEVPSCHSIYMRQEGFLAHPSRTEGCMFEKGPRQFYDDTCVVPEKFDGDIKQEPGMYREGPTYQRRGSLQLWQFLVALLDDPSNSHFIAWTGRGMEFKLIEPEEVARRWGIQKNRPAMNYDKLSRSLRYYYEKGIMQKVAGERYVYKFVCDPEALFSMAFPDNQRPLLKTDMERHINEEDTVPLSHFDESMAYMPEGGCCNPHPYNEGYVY

HSF1, sequence (Q00613 whole entry): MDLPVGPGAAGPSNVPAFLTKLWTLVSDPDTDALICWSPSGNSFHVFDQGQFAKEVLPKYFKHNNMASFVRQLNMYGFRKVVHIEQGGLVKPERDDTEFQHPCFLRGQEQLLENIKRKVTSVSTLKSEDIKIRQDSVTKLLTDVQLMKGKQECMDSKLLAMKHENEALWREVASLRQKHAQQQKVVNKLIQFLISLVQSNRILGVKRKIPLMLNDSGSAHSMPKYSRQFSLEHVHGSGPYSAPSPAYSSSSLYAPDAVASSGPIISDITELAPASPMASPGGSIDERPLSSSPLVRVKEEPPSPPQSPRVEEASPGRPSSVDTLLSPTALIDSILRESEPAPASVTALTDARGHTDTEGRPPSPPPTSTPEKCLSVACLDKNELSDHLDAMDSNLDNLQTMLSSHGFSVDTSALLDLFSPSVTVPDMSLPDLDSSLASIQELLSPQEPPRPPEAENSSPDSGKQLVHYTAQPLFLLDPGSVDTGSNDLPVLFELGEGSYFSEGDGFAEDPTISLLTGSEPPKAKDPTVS
ETV5, sequence (P41161 whole entry): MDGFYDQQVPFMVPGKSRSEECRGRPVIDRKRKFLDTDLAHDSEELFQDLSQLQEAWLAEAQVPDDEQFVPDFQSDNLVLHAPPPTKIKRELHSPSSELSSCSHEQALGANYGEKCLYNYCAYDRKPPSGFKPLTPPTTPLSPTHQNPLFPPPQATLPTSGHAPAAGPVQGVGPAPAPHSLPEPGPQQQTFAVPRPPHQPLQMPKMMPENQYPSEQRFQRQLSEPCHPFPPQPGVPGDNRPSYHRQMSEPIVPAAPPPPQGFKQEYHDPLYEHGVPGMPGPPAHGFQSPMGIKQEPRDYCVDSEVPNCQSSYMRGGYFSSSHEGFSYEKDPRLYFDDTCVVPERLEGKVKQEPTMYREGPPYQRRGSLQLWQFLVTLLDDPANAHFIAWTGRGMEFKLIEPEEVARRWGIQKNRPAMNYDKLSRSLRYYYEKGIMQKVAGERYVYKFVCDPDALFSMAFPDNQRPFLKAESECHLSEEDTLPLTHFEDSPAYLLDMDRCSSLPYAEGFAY
ELF4, sequence (Q99607 whole entry): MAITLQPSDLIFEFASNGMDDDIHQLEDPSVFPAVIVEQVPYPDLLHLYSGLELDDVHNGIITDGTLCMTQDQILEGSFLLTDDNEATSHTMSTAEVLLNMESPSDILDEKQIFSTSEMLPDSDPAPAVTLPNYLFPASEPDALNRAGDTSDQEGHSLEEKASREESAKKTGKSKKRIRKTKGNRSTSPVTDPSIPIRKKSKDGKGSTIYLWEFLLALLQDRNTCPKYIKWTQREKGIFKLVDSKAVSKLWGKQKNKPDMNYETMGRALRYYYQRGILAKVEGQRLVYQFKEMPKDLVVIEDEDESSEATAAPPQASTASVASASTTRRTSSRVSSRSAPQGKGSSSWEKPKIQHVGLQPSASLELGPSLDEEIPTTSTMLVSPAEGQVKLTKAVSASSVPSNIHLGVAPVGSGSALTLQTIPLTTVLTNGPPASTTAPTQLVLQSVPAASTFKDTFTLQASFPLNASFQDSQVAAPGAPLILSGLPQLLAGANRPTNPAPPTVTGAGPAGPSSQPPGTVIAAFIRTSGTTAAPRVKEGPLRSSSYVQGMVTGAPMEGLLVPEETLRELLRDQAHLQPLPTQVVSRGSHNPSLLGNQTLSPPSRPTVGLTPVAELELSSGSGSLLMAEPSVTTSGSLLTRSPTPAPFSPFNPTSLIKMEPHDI
CRX, sequence (O43186 whole entry): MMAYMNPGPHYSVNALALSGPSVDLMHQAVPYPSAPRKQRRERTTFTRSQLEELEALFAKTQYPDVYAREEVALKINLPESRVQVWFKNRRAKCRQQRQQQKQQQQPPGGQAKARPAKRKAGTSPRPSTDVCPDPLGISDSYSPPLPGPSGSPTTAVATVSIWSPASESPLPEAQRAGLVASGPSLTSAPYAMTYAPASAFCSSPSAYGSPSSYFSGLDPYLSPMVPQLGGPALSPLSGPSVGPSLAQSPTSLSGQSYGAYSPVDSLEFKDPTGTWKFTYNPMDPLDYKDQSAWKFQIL

As for TACTCA, the binding signal was 1.24 fold enrichment (6-mer frequency, TF over GST control) with FEV; 1.17 fold enrichment (6-mer frequency, TF over GST control) in the test with ETV5; 1.12 fold enrichment (6-mer frequency, TF over GST control) with HSF1; 1.19 fold enrichment (6-mer frequency, TF over GST control) with SPIC; 1.23 fold enrichment (6-mer frequency, TF over GST control) with ELF4; 1.13 fold enrichment (6-mer frequency, TF over GST control) with ELK4. Besides, the binding signal with ETV2 was 1.17 fold enrichment (6-mer frequency, TF over GST control); in the test with ELF3, 1.22 fold enrichment (6-mer frequency, TF over GST control); with CRX, 1.26 fold enrichment (6-mer frequency, TF over GST control); with ETV1, 1.19 fold enrichment (6-mer frequency, TF over GST control).

For TCTGAT, the binding signal was 1.18 fold enrichment (6-mer frequency, TF over GST control) with FEV; 1.23 fold enrichment (6-mer frequency, TF over GST control) in the test with ETV5; 1.28 fold enrichment (6-mer frequency, TF over GST control) with HSF1; 1.26 fold enrichment (6-mer frequency, TF over GST control) in the test with SPIC; 1.24 fold enrichment (6-mer frequency, TF over GST control) with ELF4; 1.19 fold enrichment (6-mer frequency, TF over GST control) with ELK4. Further, the binding signal with ETV2 is 1.11 fold enrichment (6-mer frequency, TF over GST control); in the test with ELF3, 1.17 fold enrichment (6-mer frequency, TF over GST control); with CRX, 1.55 fold enrichment (6-mer frequency, TF over GST control); with ETV1, 1.15 fold enrichment (6-mer frequency, TF over GST control).

For CACAAG, the binding signal with FEV was 1.08 fold enrichment (6-mer frequency, TF over GST control); with ETV5, 1.13 fold enrichment (6-mer frequency, TF over GST control); with HSF1, 1.06 fold enrichment (6-mer frequency, TF over GST control); with SPIC it was 1.09 fold enrichment (6-mer frequency, TF over GST control); with ELF4, 1.2 fold enrichment (6-mer frequency, TF over GST control); in the test with ELK4, 1.07 fold enrichment (6-mer frequency, TF over GST control). Further, the binding signal is 1.11 fold enrichment (6-mer frequency, TF over GST control) with ETV2; 1.17 fold enrichment (6-mer frequency, TF over GST control) in the test with ELF3; 1.01 fold enrichment (6-mer frequency, TF over GST control) with CRX; 1.18 fold enrichment (6-mer frequency, TF over GST control) with ETV1.

Regarding AAATAA, the binding signal is 1.29 fold enrichment (6-mer frequency, TF over GST control) with FEV; 1.37 fold enrichment (6-mer frequency, TF over GST control) in the test with ETV5; 1.48 fold enrichment (6-mer frequency, TF over GST control) with HSF1; 1.27 fold enrichment (6-mer frequency, TF over GST control) with SPIC; 1.32 fold enrichment (6-mer frequency, TF over GST control) in the test with ELF4; 1.34 fold enrichment (6-mer frequency, TF over GST control) with ELK4. Also, the binding signal with ETV2 is 1.28 fold enrichment (6-mer frequency, TF over GST control); with ELF3, 1.43 fold enrichment (6-mer frequency, TF over GST control); with CRX, 1.71 fold enrichment (6-mer frequency, TF over GST control); with ETV1 it was 1.3 fold enrichment (6-mer frequency, TF over GST control).

In the case of GGCCTT, the binding signal with FEV was 1.14 fold enrichment (6-mer frequency, TF over GST control); in the test with ETV5, 1.16 fold enrichment (6-mer frequency, TF over GST control); with HSF1, 1.05 fold enrichment (6-mer frequency, TF over GST control); with SPIC, 1.16 fold enrichment (6-mer frequency, TF over GST control); with ELF4, 1.25 fold enrichment (6-mer frequency, TF over GST control); with ELK4, 1.09 fold enrichment (6-mer frequency, TF over GST control). The binding signal with ETV2 was 1.07 fold enrichment (6-mer frequency, TF over GST control); with ELF3 it was 1.15 fold enrichment (6-mer frequency, TF over GST control); with CRX it was 1.02 fold enrichment (6-mer frequency, TF over GST control); in the test with ETV1, 1.1 fold enrichment (6-mer frequency, TF over GST control).

Regarding AGAATT, the binding signal is 1.08 fold enrichment (6-mer frequency, TF over GST control) with FEV; 1.13 fold enrichment (6-mer frequency, TF over GST control) with ETV5; 2.2 fold enrichment (6-mer frequency, TF over GST control) with HSF1; 1.24 fold enrichment (6-mer frequency, TF over GST control) in the test with SPIC; 1.24 fold enrichment (6-mer frequency, TF over GST control) with ELF4; 1.2 fold enrichment (6-mer frequency, TF over GST control) with ELK4. The binding signal with ETV2 is 1.06 fold enrichment (6-mer frequency, TF over GST control); with ELF3 it was 1.04 fold enrichment (6-mer frequency, TF over GST control); with CRX, 1.76 fold enrichment (6-mer frequency, TF over GST control); with ETV1 it was 1.16 fold enrichment (6-mer frequency, TF over GST control).

With TATTCT, the binding signal in the test with FEV was 1.27 fold enrichment (6-mer frequency, TF over GST control); with ETV5 it was 1.33 fold enrichment (6-mer frequency, TF over GST control); with HSF1, 2.77 fold enrichment (6-mer frequency, TF over GST control); in the test with SPIC, 1.28 fold enrichment (6-mer frequency, TF over GST control); with ELF4, 1.38 fold enrichment (6-mer frequency, TF over GST control); with ELK4, 1.37 fold enrichment (6-mer frequency, TF over GST control). Besides, the binding signal in the test with ETV2 was 1.29 fold enrichment (6-mer frequency, TF over GST control); with ELF3, 1.38 fold enrichment (6-mer frequency, TF over GST control); in the test with CRX it was 1.9 fold enrichment (6-mer frequency, TF over GST control); with ETV1 it was 1.4 fold enrichment (6-mer frequency, TF over GST control).
